# Measured values reported in the supplement of paper PMC6089552.
# In all, about 3,200 compounds went through this assay and about 300 (9.4%) showed activity. Shown is part of a subset that was picked to be rich in actives.
# System: A673/TR/shEF
# Assay: cell viability (LOESS-normalised, relative to median of negative controls) (log2 ratio); higher = more viable cells (less compound effect), active = hit call of the paper (over 3 MAD below the median)
# Settings: treatment time: 72 h
# In short: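 Viability of A673/TR/shEF Ewing sarcoma cells was determined by CellTiter-Glo luminescence. The cells, at 1,500 per well in 384-well plates, were grown with or without doxycycline from 24 h before compound addition to switch on EWS-FLI1 shRNA knockdown, then exposed for three days to library compounds at two or more concentrations or to DMSO controls. Signals were LOESS-corrected plate by plate, normalised to the negative-control median and log2-transformed.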
# [1] = 0.25 µM, library screen: screen1, EWS-FLI1 expression: high (no doxycycline)
# [2] = 0.25 µM, library screen: screen1, EWS-FLI1 expression: low (doxycycline-induced shRNA knockdown)
# [3] = 2.5 µM, library screen: screen1, EWS-FLI1 expression: high (no doxycycline)
# [4] = 2.5 µM, library screen: screen1, EWS-FLI1 expression: low (doxycycline-induced shRNA knockdown)
# [5] = 0.25 µM, library screen: screen2, EWS-FLI1 expression: high (no doxycycline)
# [6] = 0.25 µM, library screen: screen2, EWS-FLI1 expression: low (doxycycline-induced shRNA knockdown)
# [7] = 2.5 µM, library screen: screen2, EWS-FLI1 expression: high (no doxycycline)
# [8] = 2.5 µM, library screen: screen2, EWS-FLI1 expression: low (doxycycline-induced shRNA knockdown)
smiles,measurement,setting,value
COC1=CC(=O)C(O)=C/C1=C/C=C/c1ccccc1,cell viability (log2),[1],0.0854 (inactive)
same,cell viability (log2),[2],0.141 (inactive)
same,cell viability (log2),[3],0.097 (inactive)
same,cell viability (log2),[4],0.125 (inactive)
N#CC(=C(/N)Sc1ccccc1N)/C(C#N)=C(\N)Sc1ccccc1N,cell viability (log2),[5],0.102 (inactive)
same,cell viability (log2),[6],0.0572 (inactive)
same,cell viability (log2),[7],-0.0299 (inactive)
same,cell viability (log2),[8],-0.0332 (inactive)
N#CC(=C(N)Sc1ccccc1N)C(C#N)=C(N)Sc1ccccc1N,cell viability (log2),"0.025 µM, library screen: screen1, EWS-FLI1 expression: high (no doxycycline)",0.299
same,cell viability (log2),"0.025 µM, library screen: screen1, EWS-FLI1 expression: low (doxycycline-induced shRNA knockdown)",-0.0593 (inactive)
same,cell viability (log2),[1],0.259 (inactive)
same,cell viability (log2),[2],0.136 (inactive)
same,cell viability (log2),[3],-0.31 (active)
same,cell viability (log2),[4],0.171 (inactive)
same,cell viability (log2),"25 µM, library screen: screen1, EWS-FLI1 expression: high (no doxycycline)",-0.459 (active)
same,cell viability (log2),"25 µM, library screen: screen1, EWS-FLI1 expression: low (doxycycline-induced shRNA knockdown)",0.0799 (inactive)
FC(F)(F)c1cc(CO[C@H]2CCCN[C@H]2c2ccccc2)cc(C(F)(F)F)c1,cell viability (log2),[5],0.151 (inactive)
same,cell viability (log2),[6],0.112 (inactive)
same,cell viability (log2),[7],0.041 (inactive)
same,cell viability (log2),[8],0.077 (inactive)
CC(=O)O.CC(=O)O.[Cd],cell viability (log2),[1],0.129 (inactive)
same,cell viability (log2),[2],-0.0033 (inactive)
same,cell viability (log2),[3],0.0042 (inactive)
same,cell viability (log2),[4],-0.0745 (inactive)
CC(=O)O[C@@H]1c2c(ccc3ccc(=O)oc23)OC(C)(C)[C@@H]1OC(=O)CC(C)C,cell viability (log2),[1],0.0407 (inactive)
same,cell viability (log2),[2],-0.0116 (inactive)
same,cell viability (log2),[3],0.121 (inactive)
same,cell viability (log2),[4],0.0173 (inactive)
CC(=O)OC(CC(=O)[O-])C[N+](C)(C)C (configuration not stated),cell viability (log2),[1],0.00442 (inactive)
same,cell viability (log2),[2],0.0665 (inactive)
same,cell viability (log2),[3],0.0316 (inactive)
same,cell viability (log2),[4],-0.00031 (inactive)
